Measured values from PMC7862700, “An all-to-all approach to the identification of sequence-specific readers for epigenetic DNA modifications on cytosine”.

Legend:
Experiment in all cases: DAPPL (digital affinity profiling via proximity ligation, sequencing); 10 mM Tris-HCl pH 7.5, 50 mM NaCl, 1 mM DTT, 4% glycerol, room temperature, 30 min; GST-TFs on glutathione beads, 16-mer random dsDNA library, 0.1% formaldehyde crosslink after washing; high values mean tight binding
Conditions in all cases: protein: recombinant; tags: N-terminal GST; dsDNA, one strand shown
[1] = molecular target: T1, ERF (Homo sapiens, UniProt P50548 1-548)
T1 sequence: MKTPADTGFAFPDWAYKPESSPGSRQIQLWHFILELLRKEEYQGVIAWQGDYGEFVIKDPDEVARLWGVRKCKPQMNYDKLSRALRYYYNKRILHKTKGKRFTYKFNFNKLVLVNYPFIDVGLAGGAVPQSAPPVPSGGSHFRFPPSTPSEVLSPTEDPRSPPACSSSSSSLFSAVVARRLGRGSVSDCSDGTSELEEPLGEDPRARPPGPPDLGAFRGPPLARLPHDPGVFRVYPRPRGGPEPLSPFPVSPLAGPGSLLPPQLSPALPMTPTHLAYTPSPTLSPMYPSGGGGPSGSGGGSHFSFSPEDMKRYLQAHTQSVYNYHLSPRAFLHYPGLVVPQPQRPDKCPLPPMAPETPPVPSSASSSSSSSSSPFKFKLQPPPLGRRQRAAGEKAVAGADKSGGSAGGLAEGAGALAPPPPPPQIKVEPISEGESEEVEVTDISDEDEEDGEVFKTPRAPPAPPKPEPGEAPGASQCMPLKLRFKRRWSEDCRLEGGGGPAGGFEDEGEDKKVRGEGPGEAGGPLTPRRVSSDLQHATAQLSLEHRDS
Outline: (§1)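 Human transcription factors carrying a GST fusion were produced in yeast, bound to glutathione beads, tagged with DNA barcodes and pooled together with a tag-only sample. Each pool was held with 200 nmole of a random double-stranded 16-mer DNA library in Tris/NaCl/DTT/glycerol buffer for 30 min at room temperature, then washed, crosslinked in 0.1% formaldehyde, proximity-ligated with BsaI/T4 ligase (1 h, 37 °C), PCR-amplified and sequenced on an Illumina NextSeq500. Binding signal is the read frequency of each hexamer for a given factor divided by its frequency in the tag-only sample.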

[2] = molecular target: T2, ETV3L (Homo sapiens, UniProt Q6ZN32 1-361)
T2 sequence: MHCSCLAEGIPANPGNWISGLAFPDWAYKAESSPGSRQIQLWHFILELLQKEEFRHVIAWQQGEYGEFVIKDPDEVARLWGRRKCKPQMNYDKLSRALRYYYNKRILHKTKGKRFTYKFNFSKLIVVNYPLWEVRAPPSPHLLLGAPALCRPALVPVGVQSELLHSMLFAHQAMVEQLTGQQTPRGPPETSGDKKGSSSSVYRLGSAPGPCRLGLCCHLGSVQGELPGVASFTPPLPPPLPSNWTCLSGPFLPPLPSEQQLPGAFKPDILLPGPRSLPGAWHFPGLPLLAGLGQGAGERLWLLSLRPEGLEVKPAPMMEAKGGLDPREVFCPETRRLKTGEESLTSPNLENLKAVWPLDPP
Outline: as §1

[3] = molecular target: T3, ETS2 (Homo sapiens, UniProt P15036 1-469)
T3 sequence: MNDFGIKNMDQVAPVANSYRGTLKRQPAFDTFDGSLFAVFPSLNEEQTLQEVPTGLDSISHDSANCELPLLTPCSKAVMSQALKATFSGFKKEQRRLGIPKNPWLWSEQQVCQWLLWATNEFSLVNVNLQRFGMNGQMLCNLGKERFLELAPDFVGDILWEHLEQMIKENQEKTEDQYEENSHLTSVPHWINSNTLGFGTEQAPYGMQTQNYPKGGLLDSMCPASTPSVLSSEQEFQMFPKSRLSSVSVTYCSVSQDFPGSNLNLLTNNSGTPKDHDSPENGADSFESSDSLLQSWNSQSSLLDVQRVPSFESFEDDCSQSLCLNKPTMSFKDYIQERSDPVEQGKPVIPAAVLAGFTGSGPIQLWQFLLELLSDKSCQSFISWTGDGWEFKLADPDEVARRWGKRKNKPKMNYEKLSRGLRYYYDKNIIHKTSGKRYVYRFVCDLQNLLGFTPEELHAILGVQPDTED
Outline: as §1

[4] = molecular target: T4, SPDEF (Homo sapiens, UniProt O95238 1-335)
T4 sequence: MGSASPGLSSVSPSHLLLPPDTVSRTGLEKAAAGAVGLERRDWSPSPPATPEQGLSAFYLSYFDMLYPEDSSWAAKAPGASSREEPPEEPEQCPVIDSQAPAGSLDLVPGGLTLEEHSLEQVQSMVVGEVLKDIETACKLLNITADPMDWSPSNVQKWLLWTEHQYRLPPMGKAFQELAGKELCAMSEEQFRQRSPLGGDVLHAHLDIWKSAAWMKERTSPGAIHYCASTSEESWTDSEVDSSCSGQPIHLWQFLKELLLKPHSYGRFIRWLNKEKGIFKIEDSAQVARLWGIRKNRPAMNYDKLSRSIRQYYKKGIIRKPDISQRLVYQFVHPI
Outline: as §1

[5] = molecular target: T5, ETV7 (Homo sapiens, UniProt Q9Y603 1-341)
T5 sequence: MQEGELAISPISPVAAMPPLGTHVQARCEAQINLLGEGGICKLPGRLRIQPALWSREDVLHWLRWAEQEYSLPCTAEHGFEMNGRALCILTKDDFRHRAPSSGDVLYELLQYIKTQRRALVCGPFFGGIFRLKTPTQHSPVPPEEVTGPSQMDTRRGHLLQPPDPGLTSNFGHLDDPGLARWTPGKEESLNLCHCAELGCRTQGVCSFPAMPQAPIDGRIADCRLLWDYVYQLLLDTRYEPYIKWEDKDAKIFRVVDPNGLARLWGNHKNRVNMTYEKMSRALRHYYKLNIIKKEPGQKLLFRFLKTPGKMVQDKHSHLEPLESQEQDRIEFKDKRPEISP
Outline: as §1

[6] = molecular target: T6, ELF5 (Homo sapiens, UniProt Q9UKW6-2 1-255)
T6 sequence: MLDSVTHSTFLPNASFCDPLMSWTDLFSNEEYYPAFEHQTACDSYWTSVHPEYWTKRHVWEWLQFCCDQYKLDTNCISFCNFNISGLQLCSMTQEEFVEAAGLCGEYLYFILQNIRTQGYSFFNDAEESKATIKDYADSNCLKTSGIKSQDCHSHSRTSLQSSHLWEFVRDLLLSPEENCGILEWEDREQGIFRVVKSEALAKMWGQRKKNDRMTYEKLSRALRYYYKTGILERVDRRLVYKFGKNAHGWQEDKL
Outline: as §1

[7] = molecular target: T7, ETV3 (Homo sapiens, UniProt P41162-2 1-143)
T7 sequence: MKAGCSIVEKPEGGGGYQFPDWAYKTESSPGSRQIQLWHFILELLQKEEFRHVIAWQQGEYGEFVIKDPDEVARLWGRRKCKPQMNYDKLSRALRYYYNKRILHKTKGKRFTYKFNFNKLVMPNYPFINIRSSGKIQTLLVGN
Outline: as §1

[8] = molecular target: ETV6 (Homo sapiens, UniProt P41212 1-452)
Outline: as §1

Sequence of ETV6 (P41212 whole entry): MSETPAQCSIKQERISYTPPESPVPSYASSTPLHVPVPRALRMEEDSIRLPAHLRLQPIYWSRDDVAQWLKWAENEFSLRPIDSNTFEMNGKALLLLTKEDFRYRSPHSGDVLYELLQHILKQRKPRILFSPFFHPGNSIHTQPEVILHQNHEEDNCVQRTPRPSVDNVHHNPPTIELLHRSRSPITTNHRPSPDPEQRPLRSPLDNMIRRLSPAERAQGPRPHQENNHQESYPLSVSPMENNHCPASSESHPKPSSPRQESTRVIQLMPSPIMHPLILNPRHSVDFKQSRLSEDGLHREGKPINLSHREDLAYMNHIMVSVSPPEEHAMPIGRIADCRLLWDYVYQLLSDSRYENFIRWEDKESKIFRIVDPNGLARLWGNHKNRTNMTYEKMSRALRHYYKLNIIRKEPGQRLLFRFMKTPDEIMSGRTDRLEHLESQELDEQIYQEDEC

Question: With TTAGCG as the sequence, how does the binding signal [1] read?
Answer: 1.05 fold enrichment (6-mer frequency, TF over GST control)

Question: And the binding signal [2]?
Answer: 1.06 fold enrichment (6-mer frequency, TF over GST control)

Question: What about the binding signal [3] of the same sequence?
Answer: 1.06 fold enrichment (6-mer frequency, TF over GST control)

Question: And the binding signal [4]?
Answer: 1.04 fold enrichment (6-mer frequency, TF over GST control)

Question: What about the binding signal [5] of the same sequence?
Answer: 1.11 fold enrichment (6-mer frequency, TF over GST control)

Question: And the binding signal [6]?
Answer: 1.02 fold enrichment (6-mer frequency, TF over GST control)

Question: And the binding signal [7]?
Answer: 1.03 fold enrichment (6-mer frequency, TF over GST control)

Question: What about the binding signal [8] of the same sequence?
Answer: 1.04 fold enrichment (6-mer frequency, TF over GST control)

Question: Which results are given for ATTCAA?
Answer: binding signal [1]: 1.38 fold enrichment (6-mer frequency, TF over GST control); binding signal [2]: 1.34 fold enrichment (6-mer frequency, TF over GST control); binding signal [3]: 1.36 fold enrichment (6-mer frequency, TF over GST control); binding signal [4]: 1.31 fold enrichment (6-mer frequency, TF over GST control); binding signal [5]: 1.19 fold enrichment (6-mer frequency, TF over GST control); binding signal [6]: 1.24 fold enrichment (6-mer frequency, TF over GST control); binding signal [7]: 1.37 fold enrichment (6-mer frequency, TF over GST control); binding signal [8]: 1.33 fold enrichment (6-mer frequency, TF over GST control)

Question: Which binding signal [1] does the source give for AGAAGC here?
Answer: 1.11 fold enrichment (6-mer frequency, TF over GST control)

Question: What about the binding signal [2] of the same sequence?
Answer: 1.17 fold enrichment (6-mer frequency, TF over GST control)

Question: And the binding signal [3]?
Answer: 1.09 fold enrichment (6-mer frequency, TF over GST control)

Question: And the binding signal [4]?
Answer: 1.15 fold enrichment (6-mer frequency, TF over GST control)

Question: What about the binding signal [5] of the same sequence?
Answer: 1.23 fold enrichment (6-mer frequency, TF over GST control)

Question: And the binding signal [6]?
Answer: 1.18 fold enrichment (6-mer frequency, TF over GST control)

Question: What about the binding signal [7] of the same sequence?
Answer: 1.23 fold enrichment (6-mer frequency, TF over GST control)

Question: What about the binding signal [8] of the same sequence?
Answer: 1.14 fold enrichment (6-mer frequency, TF over GST control)

Question: TAGCAA was tested. Which binding signal [1] did it give?
Answer: 1.28 fold enrichment (6-mer frequency, TF over GST control)

Question: And the binding signal [2]?
Answer: 1.22 fold enrichment (6-mer frequency, TF over GST control)

Question: And the binding signal [3]?
Answer: 1.26 fold enrichment (6-mer frequency, TF over GST control)

Question: What about the binding signal [4] of the same sequence?
Answer: 1.23 fold enrichment (6-mer frequency, TF over GST control)

Question: What about the binding signal [5] of the same sequence?
Answer: 1.25 fold enrichment (6-mer frequency, TF over GST control)

Question: And the binding signal [6]?
Answer: 1.23 fold enrichment (6-mer frequency, TF over GST control)

Question: What about the binding signal [7] of the same sequence?
Answer: 1.34 fold enrichment (6-mer frequency, TF over GST control)

Question: What about the binding signal [8] of the same sequence?
Answer: 1.29 fold enrichment (6-mer frequency, TF over GST control)

Question: Which binding signal [1] does the source give for TTGACC here?
Answer: 1.45 fold enrichment (6-mer frequency, TF over GST control)

Question: And the binding signal [2]?
Answer: 1.46 fold enrichment (6-mer frequency, TF over GST control)

Question: What about the binding signal [3] of the same sequence?
Answer: 1.4 fold enrichment (6-mer frequency, TF over GST control)

Question: What about the binding signal [4] of the same sequence?
Answer: 1.52 fold enrichment (6-mer frequency, TF over GST control)

Question: And the binding signal [5]?
Answer: 1.35 fold enrichment (6-mer frequency, TF over GST control)

Question: And the binding signal [6]?
Answer: 1.37 fold enrichment (6-mer frequency, TF over GST control)

Question: What about the binding signal [7] of the same sequence?
Answer: 1.44 fold enrichment (6-mer frequency, TF over GST control)

Question: What about the binding signal [8] of the same sequence?
Answer: 1.41 fold enrichment (6-mer frequency, TF over GST control)

Question: Which results are given for GGATAT?
Answer: binding signal [1]: 1.62 fold enrichment (6-mer frequency, TF over GST control); binding signal [2]: 1.55 fold enrichment (6-mer frequency, TF over GST control); binding signal [3]: 1.66 fold enrichment (6-mer frequency, TF over GST control); binding signal [4]: 2.38 fold enrichment (6-mer frequency, TF over GST control); binding signal [5]: 1.48 fold enrichment (6-mer frequency, TF over GST control); binding signal [6]: 1.92 fold enrichment (6-mer frequency, TF over GST control); binding signal [7]: 1.71 fold enrichment (6-mer frequency, TF over GST control); binding signal [8]: 1.6 fold enrichment (6-mer frequency, TF over GST control)

Question: What does the source list for CTGCCG?
Answer: binding signal [1]: 1.27 fold enrichment (6-mer frequency, TF over GST control); binding signal [2]: 1.23 fold enrichment (6-mer frequency, TF over GST control); binding signal [3]: 1.32 fold enrichment (6-mer frequency, TF over GST control); binding signal [4]: 1.26 fold enrichment (6-mer frequency, TF over GST control); binding signal [5]: 1.39 fold enrichment (6-mer frequency, TF over GST control); binding signal [6]: 1.33 fold enrichment (6-mer frequency, TF over GST control); binding signal [7]: 1.44 fold enrichment (6-mer frequency, TF over GST control); binding signal [8]: 1.39 fold enrichment (6-mer frequency, TF over GST control)
